Reference: PubChem BioAssay AID504621 (Broad Institute, 2011)
Among all 310,000 compounds or so, about 970 (0.31%) were called active. Many of the other results were omitted from the sample, so actives are more common in it than they were. A number with no mark means an inactive call.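 The calls were made as follows: active = every replicate shows inhibition above about 80%, whatever the replicate mean (limit read from the data); inconclusive = mean inhibition reaches the set limit but some replicate falls short; inactive = the rest.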

Test: reduced ATP signal of yeast carrying P. falciparum Hsp90 – S. cerevisiae, BacTiter-Glo luminescence, single point, set 2, antimalarial PfHsp90 inhibitor project, primary screen (AID 504621);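 also: yeast relying on Plasmodium falciparum Hsp90 in place of its own; 0% = DMSO neutral controls and 100% = 20 µM radicicol positive controls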
Settings: S. cerevisiae expressing PfHsp90, growth, 48 h, at 9.4 µM, hits give high values

Going from CCOC(=O)C1(c2ccccc2)CCN(CC(O)c2ccc(NC(C)=O)cc2)CC1 (centres undefined) to O=C(c1ccccc1)C(O)(CN1CCCCC1)c1ccccc1 (centres undefined), the inhibition rises from -7.12% to 8.04%.

Going from CCC(=O)OC(Cc1ccccc1)(c1ccccc1)C(C)CN(C)C (centres undefined) to CC(CC(C#N)(c1ccccc1)c1ccccc1)N1CCCCC1 (centres undefined), the inhibition falls from 34.8% to 13.9%.

Going from COC1C(O)C(C)OC(OC2CCC3(C=O)C(CCC4C3CCC3(C)C(C5=CC(=O)OC5)CCC43O)C2)C1O (centres undefined) to CC(=O)C1(O)CCC2C3CCC4=C(Cl)C(=O)CCC4(C)C3CCC21C (centres undefined), the inhibition rises from -24.6% to 7.87%.

Going from CC(=O)OC1C2(CC3N4C(=O)C5(CO)SSC4(CC31O)C(=O)N5C)OC(C)C(C)(C)C2=O (centres undefined) to CCC(C)(O)C(=O)OC1C(=O)OC2CC3C(C)=CC(=O)C(O)C3(C)C3C4(O)OCC23C1C(C)C4O (centres undefined), the inhibition falls from 11.7% to -25.9%.

Going from CC1CC=CCC12C(=O)NC(=S)NC2=O (centres undefined) to CC1C(=O)OC2CCN3CC=C(COC(=O)C(C)(O)C1(C)O)C23 (centres undefined), the inhibition rises from 3.23% to 11.4%.

Going from CC12CCC(O)CC1CCC1C2CCC2(C)C(C(=O)CC(O)C(F)(F)F)CCC12 (centres undefined) to CC12CCC3C(CCC4CC(=O)CCC43C)C1CC(=NO)C2=O (centres undefined), the inhibition falls from -14.7% to -28.6%.

For CN(C)CC1Oc2ccccc2OC1(O)c1ccccc1 (centres undefined), the inhibition was 102% (active).
For CCCCCCCCCCCCn1ccc(=N)cc1, the inhibition was 93.6% (active).
